Results reported in PubChem BioAssay AID485314 (National Center for Advancing Translational Sciences (NCATS), 2010).
Hit rate of the full screen: of about 340,000 compounds, about 4,500 (1.3%) were called active. Another 5% or so got no clear call; they are omitted. The sample holds actives, similar compounds and a random draw of the others, so the mix is not that of the screen. A number with no mark means an inactive call. Calls follow the shape of the dose curve; as a rule, active = well fitted inhibition curve with a large enough effect; inconclusive = small, poorly fitted or top-dose-only effect, or another doubt; inactive = no such curve, though single readings can be large or run the other way.

Molecular target: DNA polymerase beta (Homo sapiens) (UniProt P06746)
Experiment: qHTS Assay for Inhibitors of DNA Polymerase Beta
Conditions: Pol beta primer extension/strand displacement, fluorescence kinetic; series mostly up to 114 µM; activity change, negative = inhibition: at the top concentration
Text: The base excision repair system in human cells is a target for therapeutic modulation of the response to irradiation treatment and DNA-damaging drugs. A key enzyme in this system is the bi-functional DNA polymerase known as DNA polymerase Beta (Pol Beta). The following is a homogeneous kinetic assay to study the primer extension and strand-displacement reaction catalyzed by pol beta.
A stepwise description of the 1536-well assay is shown in next Table. Three microliters of reagents (buffer in column 3 and 4 as negative control and 10 nM Pol beta in columns 1, 2, and 5-48) was dispensed into 1,536-well black solid-bottomed plate. Compounds (23 nL) were transferred via Kalypsys pin tool equipped with 1536-pin array (10 nL slotted pins, V&P Scientific, San Diego, CA). The plates were incubated for 15 min at room temperature, and 1 uL substrate (50 nM final concentration) were added to start the reaction and immediately read at 0 min read on Viewlux reader. The plate were further incubated for 10 min at room temperature, and then read on Viewlux again. Throughout the screen, reagent bottle and all liquid lines were chilled and made light-tight to minimize reagent degradation. All screening operations were performed on a fully integrated robotic system (Kalypsys, San Diego, CA) containing one RX-130 and two RX-90 anthropomorphic robotic arms (Staubli, Duncan, SC). Library plates were screened starting from the lowest and proceeding to the highest concentration, and a double-dipping step of the highest concentration was required to access higher concentrations of compounds. Vehicle-only plates, with DMSO being pin-transferred to the entire column 5-48 compound area, were inserted uniformly at the beginning and the end of each library in order to monitor for and record any shifts in the background, which can be affected by reagent dispensers or loss in enzyme activity overtime. Screening data were corrected, normalized, and concentration-effect relationships were derived by using publicly-available curve fitting algorithms developed in-house (http://ncgc.nih.gov/pub/openhts). A four parameter Hill equation was fitted to the concentration-response data by minimizing the residual error between the modeled and observed responses.
% is scaled to controls: 0 for no effect and ±100 for the full control effect; potency is read from the fitted curve at half-maximal effect.

Compound	activity change, negative = inhibition	Potency
Cc1ccc(Cl)cc1NC(=O)Cc1ccc(-n2c(C)nc3cccnc32)cc1	-2.17%	
NS(=O)(=O)c1ccc(NC(=S)Nc2ccc(Br)c(Cl)c2)cc1	-1.82%	
CCCCOC(=O)CSc1ncnc2sc3c(c12)CCC(C)C3 (centres undefined)	19.6%	
Cn1ccc(=Nc2ccc(NC(=O)c3ccc(N=c4ccn(C)c5ccc([N+](=O)[O-])cc45)cc3)cc2)cc1		0.355 µM (active)
CN(c1ccccc1)S(=O)(=O)c1ccc(Cl)c(C(=O)OCC(=O)NCc2ccco2)c1	-98.4%	
CC(C)CNC(=O)COC(=O)/C=C/c1ccco1		28.2 µM (active)
CCOCCn1c(C(C)C)nc2ccccc21	5.17%	
CCOc1ccccc1NC(=O)Cc1cccs1		10 µM (active)
CCc1cccc(C)c1Nc1c(-c2ccc(N(C)C)cc2)nc2ncccn12	-0.565%	
CCOc1cc(-c2nnc(SCC(=O)NC3CCCC3)nc2-c2ccc(OC)c(OCC)c2)ccc1OC	-29.7%	
COc1ccc(-c2nc(Cn3c(=O)cc(C)c4c(C)nn(-c5ccccc5)c43)c(C)o2)c(OC)c1	-3.95%	
Cc1c(C)n(Cc2ccc(Cl)cc2)c2ccc(C(=O)N3CCN(c4ccccc4F)CC3)cc12	-25.6%	
O=c1cc2nc(-c3ccccc3)nc(SCCOc3ccc(Cl)cc3)n2[nH]1		20 µM (active)
O=C(CSC(=S)N1CCOCC1)c1cc(Br)cc(Br)c1O		31.6 µM (active)
COc1ccc([N+](=O)[O-])cc1NC(=O)COC(=O)/C=C/c1ccco1	-3.55%	
O=c1[nH]n2c(-c3ccccc3)nc(O)c2c2ccccc12	34.8%	
COc1ccc(/C=N/NC(=O)c2ccc3c(c2)OCCO3)c(OC)c1	-7.82%	
C/C(=N\NS(=O)(=O)c1ccc(Br)cc1)c1cccs1	19.8%	
O=C(N/N=C/c1ccc(O)c(O)c1)C1c2ccccc2Oc2ccccc21		7.08 µM (active)
COc1ccc(OC)c(NC(=O)/C=C/c2ccc(C)o2)c1	11%	
Cc1cccc(C(=O)N2c3nc(-c4ccco4)nn3C3(CCCCC3)[C@@H]3CCCC[C@@H]32)c1	13.2%	
CC(C)CNC(=O)COC(=O)/C=C/c1ccccc1[N+](=O)[O-]	24.6%	
CCOCCCNC(=O)c1cn(CC)c2ccc(S(=O)(=O)N3CCc4ccccc4C3)cc2c1=O	12%	
COc1ccc(N2CCN(C(=O)C3CCN(S(=O)(=O)c4ccc(C)cc4)CC3)CC2)cc1	0.247%	
CC(=O)Nc1ccc(Nc2c3ccccc3nc3ccccc23)cc1		17.8 µM (active)

Compound	activity change, negative = inhibition	Potency
Cn1c(SCC(=O)N/N=C/c2ccc(O)c(O)c2)nc2ccccc21	-12.5%	
Cc1cccc(NC(=O)C2CC(=O)OC23CCCC3)c1 (centres undefined)		28.2 µM (active)
COc1ccc(C(=O)NNC(=S)NC(=O)c2ccccc2)cc1	0.641%	
Cn1c2ccccc2c(=O)c2c(=O)n(Cc3ccco3)c(COc3ccccc3)nc21	-7.71%	
Cc1ccc(NC(=O)C(=O)NCc2ccco2)c(C)c1	28.8%	
O=C(C1CCC1)N1CCN(c2ccccc2)CC1	12.2%	
CCN1CCN(c2ncnc3c2cnn3-c2ccc(C)c(C)c2)CC1	2.84%	
COc1ccc(CC(=O)Nc2nnc3n2CCS3)cc1OC	4.66%	
Cc1ccc(-c2cc(C(=O)NN)n[nH]2)o1	-2.94%	
Cc1cc(/C=C2/SC(=O)N(CC(=O)N3CCCC3)C2=O)c(C)n1C	10.2%	
CCOc1ccccc1NC(=O)CN1CCCN(Cc2cccc(Cl)c2)S1(=O)=O	1.06%	
COc1cccc(CNC(=O)CCC(=O)N2CC3CCCN3c3ccccc32)c1 (centres undefined)	-2.64%	
CCCS(=O)(=O)N1CCC(n2c(C(F)(F)F)nc3cccnc32)CC1	33.3%	
CCN(CC)CCOc1ccc2c(c1)C(=NNC(=O)c1ccccn1)c1cc(OCCN(CC)CC)ccc1-2		2.82 µM (active)
CCCOc1ccc(C2c3c(-c4ccccc4O)n[nH]c3C(=O)N2Cc2cccnc2)cc1 (centres undefined)	-3.35%	
O=C(C1CCC(Cn2c(=O)c3sccc3n(Cc3ccccc3F)c2=O)CC1)N1CCCCC1 (centres undefined)	-0.425%	
CCCCc1nn2c(=O)cc(COC(=O)c3cccc(NC(=O)COc4ccccc4)c3)nc2s1	1.33%	
CCOC(=O)C1=C(CC)Nc2ccccc2N=C1N	9.29%	
CCn1cc(C(=O)N2CCN(c3cc(C)ccc3C)CC2)c(=O)c2cc(S(=O)(=O)N(C)C3CCCCC3)ccc21	18.9%	
COCCCn1c(Cc2csc(Nc3cccc(Cl)c3)n2)nnc1SCC(=O)OC1CCCCC1		44.7 µM (active)
O=C(CCCCCN1C(=O)c2cccc3cccc(c23)C1=O)NCc1ccco1	4.7%	
COc1ccc(C2CC(c3ccccc3)=NN2C(=O)COC(=O)COc2ccccc2)cc1 (centres undefined)		inactive
CCc1c(C)nc2cc(-c3cccs3)[nH]n2c1=O	8.34%	
Cc1ccc(OCC(=O)NCCCNC(=O)c2ccco2)cc1C	17.8%	
